PubChem BioAssay
Calls of active or inactive are those of the source. Unless noted, how the calls were made is not given here.

Assays:
[1] = compound effects on lung adenocarcinoma cell viability – A549, calcein-AM fluorescence, 48 h, basal, profiling panel (AID 1162); settings: higher = more signal; further: test concentration not given here
[2] = compound effects on differentiated 3T3-L1 adipocyte viability – cell-based, 3T3-L1 adipocytes, calcein-AM fluorescence, 48 h, basal, profiling panel (AID 1163); settings: 3T3-L1 adipocytes viability, higher = more signal; further: test concentration not given here
[3] = compound effects on hepatocellular carcinoma cell viability – HepG2, calcein-AM fluorescence, 48 h, basal, profiling panel (AID 1164); settings: higher = more signal; further: test concentration not given here
[4] = compound effects on multiple myeloma cell viability – MM1S, calcein-AM fluorescence, 48 h, basal, profiling panel (AID 1165); settings: higher = more signal;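 further: viability of MM1S multiple myeloma cells under basal unstimulated conditions; test concentration not given here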
[5] = calcein-AM signal in unstimulated myeloma cells – cell-based, calcein-AM fluorescence, 48 h, PK04 Diversity Set, profiling panel (AID 1166); settings: RPMI8226 myeloma viability, higher = more signal;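 further: cells grown under basal conditions without added stimulus; test concentration not given here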
[6] = JC-1 mitochondrial signal, unstimulated HepG2 cells – cell-based, JC-1 fluorescence, 24 h, 100 nL compound, profiling panel (AID 1167); settings: HepG2 mitochondrial potential, higher = more signal; further: test concentration not given here
[7] = JC-1 mitochondrial signal, unstimulated adipocytes – cell-based, JC-1 fluorescence, 3T3-L1 adipocytes, 24 h, 100 nL compound, profiling panel (AID 1168); settings: JC-1 mitochondrial fluorescence, higher = more signal, called active from +8 up or from −8 down; further: test concentration not given here
[8] = JC-1 mitochondrial signal, unstimulated myeloma cells – cell-based, JC-1 fluorescence, RPMI8226, 24 h, 100 nL compound, profiling panel (AID 1169); settings: JC-1 mitochondrial potential fluorescence, higher = more signal; further: test concentration not given here
[9] = JC-1 mitochondrial signal, unstimulated MM1S myeloma – cell-based, JC-1 fluorescence, 24 h, 100 nL compound, profiling panel (AID 1170); settings: MM1S mitochondrial potential, higher = more signal; further: test concentration not given here
[10] = resazurin metabolic signal in A549 cells – cell-based, resazurin fluorescence, 24 h, PK04 Diversity Set, profiling panel (AID 1171); settings: A549 viability, higher = more signal, called active from +8 up or from −8 down; further: test concentration not given here
[11] = resazurin metabolic signal in HepG2 cells – cell-based, resazurin fluorescence, 24 h, PK04 Diversity Set, profiling panel (AID 1172); settings: HepG2 viability, higher = more signal; further: test concentration not given here
[12] = budding yeast growth changes without added modifier – OD600, strain BY4716, 24 h, basal condition, primary screen (AID 1173); settings: S. cerevisiae BY4716 growth, OD600, 24 h; higher = more signal, called active from +8 up or from −8 down
[13] = viability profiling in MM1S myeloma cells – cell-based, resazurin fluorescence, basal, 24 h, PK04 Diversity Set, profiling panel (AID 1174); settings: higher = more signal, called active from +8 up or from −8 down; further: test concentration not given here
[14] = target: Dihydroorotate dehydrogenase (quinone), mitochondrial (Plasmodium falciparum (isolate 3D7)) (UniProt Q08210); experiment: inhibition of P. falciparum DHODH – biochemical, C-terminal His tag, absorbance 600 nm, primary screen (AID 1175); settings: PfDHODH enzyme, DCIP absorbance 600 nm; higher = more signal, called active from +8 up or from −8 down;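 further: recombinant parasite enzyme with a five histidine tag at its C terminus; test concentration not given here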
Sequence of Dihydroorotate dehydrogenase (quinone), mitochondrial (Plasmodium falciparum (isolate 3D7)) (Q08210 whole entry, looked up): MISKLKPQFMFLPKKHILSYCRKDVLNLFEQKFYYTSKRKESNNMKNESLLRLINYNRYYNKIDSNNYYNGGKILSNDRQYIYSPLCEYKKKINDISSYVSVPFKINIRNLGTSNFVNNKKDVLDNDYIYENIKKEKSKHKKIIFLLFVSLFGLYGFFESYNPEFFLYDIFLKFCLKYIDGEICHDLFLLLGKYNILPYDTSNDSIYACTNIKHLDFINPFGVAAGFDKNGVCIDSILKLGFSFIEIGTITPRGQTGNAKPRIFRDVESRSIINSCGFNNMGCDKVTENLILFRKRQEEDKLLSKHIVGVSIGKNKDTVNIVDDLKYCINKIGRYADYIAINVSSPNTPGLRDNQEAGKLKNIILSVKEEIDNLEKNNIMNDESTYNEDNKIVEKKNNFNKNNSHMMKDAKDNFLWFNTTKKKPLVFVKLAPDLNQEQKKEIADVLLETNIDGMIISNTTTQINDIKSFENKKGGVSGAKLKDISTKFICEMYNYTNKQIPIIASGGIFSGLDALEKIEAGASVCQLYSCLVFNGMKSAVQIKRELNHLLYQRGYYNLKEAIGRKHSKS

[15] = inhibition of PAO1 biofilm formation – strain PAO1, LB-PBS medium, absorbance 600 nm, primary screen (AID 1176); further: test concentration not given here; settings: P. aeruginosa PAO1 growth/biofilm, A600, 12 h; higher = more signal
[16] = growth modulation of vineyard yeast isolate – strain RM11-1a, OD600, basal, 24 h, primary screen (AID 1177);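 further: cultures grown under basal conditions with no added stressor; test concentration not given here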; settings: S. cerevisiae RM11-1a growth, OD600, 24 h; higher = more signal, called active from +8 up or from −8 down
[17] = growth of efflux-deficient E. coli DRC39 – strain DRC39, OD650, 24 h, E. coli filamentation inducers, primary screen (AID 1178);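 further: growth measured as culture turbidity by optical density at 650 nm; test concentration not given here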; settings: E. coli DRC39 acrAB, higher = more signal, called active from +8 up or from −8 down
[18] = growth of efflux-deficient E. coli DRC39 – strain DRC39, OD650, 48 h, E. coli filamentation inducers, primary screen (AID 1179);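 further: screen aims at cell division blockers that make cells filament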; settings: E. coli DRC39 delta-acrAB growth, higher = more signal, called active from +8 up or from −8 down
[19] = viability profiling in RPMI8226 myeloma cells – cell-based, resazurin fluorescence, basal, 24 h, PK04 Diversity Set, profiling panel (AID 1180); settings: higher = more signal;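 further: RPMI8826 multiple myeloma cell line at 5000 cells per well; test concentration not given here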
[20] = target: E3 ubiquitin-protein ligase XIAP (Homo sapiens) (UniProt P98170); experiment: small molecules binding XIAP protein – biophysical, small-molecule microarray, fluorescence 635 nm, primary screen (AID 1181); settings: higher = more signal;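 further: score merges 667 nm emission and signal to noise over triplicate slides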
Sequence of E3 ubiquitin-protein ligase XIAP (Homo sapiens) (P98170 whole entry, looked up): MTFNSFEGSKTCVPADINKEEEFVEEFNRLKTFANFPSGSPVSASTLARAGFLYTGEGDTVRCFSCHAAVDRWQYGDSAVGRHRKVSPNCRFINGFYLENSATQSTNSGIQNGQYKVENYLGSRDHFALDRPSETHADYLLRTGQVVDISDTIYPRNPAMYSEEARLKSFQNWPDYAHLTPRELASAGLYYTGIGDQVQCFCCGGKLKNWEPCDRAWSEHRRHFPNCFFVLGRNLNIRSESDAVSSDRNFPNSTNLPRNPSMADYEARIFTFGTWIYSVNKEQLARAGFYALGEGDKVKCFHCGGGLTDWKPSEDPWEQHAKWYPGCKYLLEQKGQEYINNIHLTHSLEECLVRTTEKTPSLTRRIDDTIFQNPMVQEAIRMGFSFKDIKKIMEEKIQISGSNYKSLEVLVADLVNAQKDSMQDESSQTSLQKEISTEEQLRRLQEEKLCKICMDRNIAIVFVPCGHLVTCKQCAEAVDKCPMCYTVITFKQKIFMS

Row | SMILES | z-score [1] | z-score [2] | z-score [3] | z-score [4] | z-score [5] | z-score [6] | z-score [7] | z-score [8] | z-score [9] | z-score [10] | z-score [11] | z-score [12] | z-score [13] | composite z-score [14] | z-score [15] | z-score [16] | z-score [17] | z-score [18] | z-score [19] | composite z-score [20]
1 | CC(c1ccccc1)C(O)C1C=CC2C(=O)N(C)C(=O)C2N1Nc1ccccc1 (stereo not given) | -0.227 | -0.856 | 0.36 | -2.65 | -0.435 | -0.624 | -0.83 (inactive) | 0.446 | -0.527 | -0.183 (inactive) | -0.705 | -0.0181 (inactive) | -1.27 (inactive) | -0.475 (inactive) | 0.944 (inactive) | -0.0455 (inactive) | -1.12 (inactive) | -0.374 (inactive) | -1.1 | -0.0654
2 | COCCOC(=O)N1C(=O)[C@@]2(c3cc(C#CC4(O)CCCCCC4)ccc31)[C@H](C(=O)Nc1nc3ccccc3s1)[C@H]1C(=O)O[C@H](c3ccccc3)[C@H](c3ccccc3)N1[C@@H]2c1ccc(O)cc1 | 0.638 | -0.457 | 0.74 | -0.227 | -2.46 | -3.17 | -0.421 (inactive) | -0.897 | -0.897 | -0.436 (inactive) | -0.0328 | -0.873 (inactive) | -0.858 (inactive) | -1.03 (inactive) | 0.598 (inactive) | 1.24 (inactive) | 0.487 (inactive) | 0.613 (inactive) | -0.945 | -0.0274
3 | CN(C)C(=O)[C@@]1(Cc2ccccc2CN=[N+]=[N-])N=C(c2ccc(OCCCO)cc2)O[C@H]1c1ccccc1N=[N+]=[N-] | -1.63 | 2 | -2.15 | -3.03 | -3.98 | 0.129 | -0.052 (inactive) | -1.08 | -0.796 | -2.09 (inactive) | -0.699 | 0.37 (inactive) | -2.96 (inactive) | 1.3 (inactive) | 0.522 (inactive) | 1.22 (inactive) | 0.776 (inactive) | -0.893 (inactive) | -3.85 | 0.202
4 | COC(=O)[C@@H]1N=C(c2ccc(OCCCO)cc2)O[C@@H]1c1ccccc1 | 0.623 | 0.469 | -0.677 | 0.565 | 0.474 | -0.659 | -0.652 (inactive) | 0.278 | -0.241 | 0.331 (inactive) | 1.64 | -2.99 (inactive) | 1.09 (inactive) | -0.103 (inactive) | -0.484 (inactive) | -0.763 (inactive) | 0.714 (inactive) | 0.129 (inactive) | 1.5 | 0.761
5 | COc1ccc(C#Cc2ccc3c(c2)[C@]2(C(=O)N3)[C@H](c3ccc(O)cc3)N3[C@H](c4ccccc4)[C@H](c4ccccc4)OC(=O)[C@H]3[C@@H]2C(=O)Nc2nc3ccccc3s2)cc1 | 0.453 | 1.89 | -0.0578 | -1.4 | -2.6 | -2.28 | 0.0579 (inactive) | -0.429 | 0.0506 | -1.21 (inactive) | -1.11 | -0.155 (inactive) | 0.415 (inactive) | -15.8 (active) | 1.21 (inactive) | 1.2 (inactive) | 0.198 (inactive) | 0.0227 (inactive) | 1.07 | 0.289
6 | C=CCC(OC(C)=O)[C@@H]1[C@@H](N(Cc2ccc(-c3cccc(C(F)(F)F)c3)o2)C(=O)Cc2ccc(OC)cc2)c2cc(OCCCO)ccc2N1C(=O)c1ccc(-c2ccccc2)cc1 (stereo not given in full) | 0.095 | 0.647 | 0.926 | -0.681 | -1.93 | 3.55 | -0.645 (inactive) | 0.498 | 0.504 | -1.71 (inactive) | -1.35 | -0.0331 (inactive) | -0.0666 (inactive) | 0.821 (inactive) | -0.24 (inactive) | 0.0869 (inactive) | -0.165 (inactive) | -0.555 (inactive) | -0.197 | 0.125
7 | C=CCN1C(=O)[C@]2(CCC(=O)OC(C)(C)C)N=C(c3ccc(OCCCO)cc3)O[C@@H]2c2ccccc21 | -0.656 | 1.79 | -1.74 | -3.56 | -4.05 | -1.45 | 4.11 (inactive) | -1.05 | -2.81 | -2.21 (inactive) | -1.11 | -1.32 (inactive) | -3.44 (inactive) | -0.292 (inactive) | 0.314 (inactive) | 0.853 (inactive) | 0.93 (inactive) | 0.685 (inactive) | -6.48 | -0.0387
8 | CCCN1C(=O)[C@]2(Cc3ccccc31)N=C(c1ccc(OCCCO)cc1)O[C@@H]2c1ccccc1 | -1.29 | 1.07 | -1.46 | -1.6 | -4.4 | -0.29 | -0.906 (inactive) | -1.17 | 0.278 | -1.6 (inactive) | -0.222 | -1.72 (inactive) | -1.31 (inactive) | 1.16 (inactive) | 0.0279 (inactive) | 1.4 (inactive) | 1.15 (inactive) | -0.413 (inactive) | -0.804 | 0.0605
9 | COCCOC(=O)N1C(=O)[C@@]2(c3cc(C#CC4(O)CCCCCC4)ccc31)[C@H](C(=O)N1CCc3cc(OC)c(OC)cc3C1)[C@H]1C(=O)O[C@H](c3ccccc3)[C@H](c3ccccc3)N1[C@@H]2c1ccc(OCCO)cc1 | -0.111 | 0.172 | -0.653 | -1.83 | -0.468 | -0.32 | 0.354 (inactive) | -0.542 | -1.39 | -0.317 (inactive) | -0.614 | 1.66 (inactive) | -0.935 (inactive) | -0.494 (inactive) | 3.41 (inactive) | 2.54 (inactive) | -0.201 (inactive) | 0.389 (inactive) | -0.607 | 0.107
